These results are taken from PubChem BioAssay AID488890 (Southern Research Specialized Biocontainment Screening …, 2010).

The inhibition is the relative decrease from the control value, in per cent.

The campaign covered roughly 320,000 compounds. About 1,300 (0.41%) were called active. Roughly 3% stayed inconclusive and do not appear here. The rule behind the calls is not given here. These entries were drawn from the full list. Entries with a potency or affinity are not part of this list.

The nature of the assay: growth inhibition of non-replicating M. tuberculosis (AID 488890).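 Note: plate controls were DMSO cells for no effect and high antibiotic wells for full effect.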 Particulars: Mycobacterium tuberculosis non-replicating, at 25 µM, stronger effect = higher value.
Take `CC(=O)Nc1ccc(/C=C/c2ccc3c([N+](=O)[O-])cccc3n2)cc1`: the inhibition was 10.1%.

For `COc1cc(/C=C/c2ccc3cccc([N+](=O)[O-])c3n2)ccc1OCC(=O)O`, the inhibition was 31.6%. As to `CN1/C(=C\C(=O)COC(=O)c2ccco2)C(C)(C)c2ccccc21`, the inhibition turned out to be 64.9%.

With `CN1/C(=C\C(=O)COC(=O)c2ccc(O)cc2)C(C)(C)c2ccccc21`, the inhibition was 57.9%. Take `CN1/C(=C\C(=O)COc2ccc3c(c2)OCO3)C(C)(C)c2ccccc21`: the inhibition came to 43%. For the molecule `CN1/C(=C\C(=O)COC(=O)CN2C(=O)C3CC=CCC3C2=O)C(C)(C)c2ccccc21` (stereo not given), the inhibition stood at 19.7%. `COC(=O)c1ccccc1NC(=O)COc1ccc2c(c1)OCO2`: the inhibition came to 70.5%. Consider `O=C(N/N=C/c1c[nH]c2ccccc12)C1CC(=O)N(c2ccccc2)C1` (stereo not given), for which the inhibition is 12.1%.

For the molecule `Cc1cc(C(=O)COC(=O)c2cccnc2Cl)c(C)n1C`, the inhibition is 7.66%. Next, `Cc1cc(C(=O)COc2ccc(F)cc2Br)c(C)n1C`: 11.3%; `CCN(CC)c1ccc2c(C)c(Cl)c(=O)oc2c1`: 2.25%.

With `CCN(CC)c1ccc2c(Cl)cc(=O)oc2c1`, the inhibition worked out at 11.8%.

On to `Cc1cc(C)cc(OCC(=O)Nc2cccc(S(=O)(=O)NC3=NCCC3)c2)c1`, for which the inhibition was 5.82%. Turning to `O=C(N/N=C/c1cc(Br)ccc1O)Nc1ccccc1`, the inhibition came to 14.3%. Take `O=C(CNC(=O)c1ccccc1Br)N/N=C/c1cc(Br)ccc1O`: the inhibition turned out to be 17.8%.

With `COC(=O)N/N=C/c1cc(Br)ccc1O`, the inhibition was determined as 27.7%.

Take `Oc1ccc(Br)cc1/C=N/NC(=S)NCCc1ccccc1`: the inhibition is 45.2%. In the case of `O=C(CNC(=O)c1ccccc1)N/N=C/c1cc(Br)ccc1O`, the inhibition is 38.3%. Turning to `O=C(N/N=C/c1cc(Br)ccc1O)c1ccncc1`, the inhibition is 63.8%. On to `COc1cccc(-c2nc(CS(=O)(=O)CC(=O)NCCCN3CCN(C)CC3)c(C)o2)c1`, for which the inhibition is -1.26%. `C/C(=N\N=C1\NC(=O)C(CC(=O)Nc2ccc(C)c(Cl)c2)S1)C(C)(C)C` (stereo not given): the inhibition was 38.8%. In the case of `CCCn1c2c(c(O)c(C(=O)Nc3ccc(OC)cc3)c1=O)CCCC2`, the inhibition was 11.5%. The figure for `CC1(C(=O)NC(=S)N(CCC#N)Cc2cccnc2)CC1(Cl)Cl` (stereo not given) is 12.4%. With `Cc1ccc(NC(=O)COC(=O)CC2CC3CCC2C3)cc1S(=O)(=O)N1CCOCC1` (stereo not given), the inhibition was 9.66%. Next, `COC(=O)CCN1CCN(S(=O)(=O)c2ccccc2Br)CC1`: -21.4%; `COc1ccccc1/C=N/Nc1nc(C)cc(C)n1`: 20.8%.

For the molecule `COc1ccc(OC)c(/C=N/Nc2cc(C)nc(N3CCOCC3)n2)c1`, the inhibition was 8.92%.

Take `COc1ccc(/C=N/Nc2cc(C)nc(N3CCOCC3)n2)c(OC)c1`: the inhibition was -23.5%. As for `Cc1cc(N/N=C/c2ccc(O)cc2O)nc(-c2ccccc2O)n1`, the inhibition was determined as 0.04%. On to `Cc1cc(N/N=C/c2ccc(O)cc2O)nc(N2CCOCC2)n1`, for which the inhibition was 6.6%. For the molecule `O=[N+]([O-])c1ccccc1/C=N/Nc1nc(N2CCCC2)nc(N2CCCC2)n1`, the inhibition stood at 18.8%. The figure for `COc1ccccc1/C=N/Nc1cc(C)nc(N2CCOCC2)n1` is 8.69%; for `Cc1cc(C)n(-c2ccccc2[N+](=O)[O-])n1` it is 24.1%; for `O=C(CSc1ncccc1C(=O)O)NC1CCCCCCC1` it is -1.94%.

`Cc1cc(C)c(C)c(S(=O)(=O)NC(C(=O)O)C(C)C)c1C` (stereo not given): the inhibition was -1.77%. As to `Cc1cc(C)c(NC(=S)N2CCC(N(C)CC3CCCO3)CC2)c(C)c1` (stereo not given), the inhibition is -2.45%. Next, `O=C(C[n+]1cccc(Br)c1)c1ccc(-c2ccccc2)cc1`: 31.7%.

Turning to `CCCc1cc(C(=O)N2CCCC(N3CCN(c4ccccc4C)CC3)C2)n(C)n1` (stereo not given), the inhibition was found to be 8.14%.

Take `COc1ccccc1C(=O)NCCC(=O)Nc1ccc(S(=O)(=O)N2CCC(C)CC2)cc1`: the inhibition came to 27.4%. For the molecule `Cc1ccc(NC(=O)CCSc2nnc(C)o2)cc1`, the inhibition worked out at 9.37%. With `Cc1ccc(NC(=O)CSc2nnc(Cc3ccccc3)o2)c(C)c1`, the inhibition worked out at 79.6%. Next, `CCNC(=O)CCSc1nnc(-c2ccco2)o1`: -8.15%; `Cc1cccc(C)c1NC(=O)CSc1nnc(Cc2ccccc2)o1`: -8.32%; `CC(=O)Nc1ccc(C(=O)CSc2nnc(Cc3ccccc3)o2)cc1`: 38.2%. Next, `Cc1ccc(NC(=O)CSc2nnc(-c3ccco3)o2)cc1`: 27.5%; `O=C(CN1CCN(CCN2C(=O)c3cccc4cccc(c34)C2=O)CC1)c1ccc(F)cc1`: 79.3%; `Cc1ccc(NC(=O)C2=NNC(=O)CC2)cc1S(=O)(=O)Nc1ccc(SC(F)F)cc1`: 6.44%.

On to `CC1CN(S(=O)(=O)c2cccc(C(=O)OCC(=O)N3CCCCCC3)c2)CC(C)O1` (stereo not given), for which the inhibition was -8.29%.

For the molecule `COc1ccc2c(c1OC)C(=O)N(c1cccc(C)c1)C2`, the inhibition is -2.97%.

Take `O=C(O)Cn1c(SCCOc2ccc(Cl)cc2)nc2ccccc21`: the inhibition is 1.68%. The figure for `COc1cc(C)c(Cl)cc1S(=O)(=O)NCc1ccccn1` is -0.9%. On to `O=c1c2[nH]c3ccc(Br)cc3c2ncn1Cc1ccncc1`, for which the inhibition is -8.92%. Next, `CCOC(=O)c1c(NC(=O)C2Cc3ccccc3C(=O)O2)sc2c1CCCC2` (stereo not given): -2.64%.

As for `Cc1ccc(OCC(O)CN2CCN(c3ccccn3)CC2)c(C)c1` (stereo not given), the inhibition stood at 41.5%. As for `Cc1ccc(NC(=O)C2CCCN2C(=O)Oc2ccccc2)c(C)c1` (stereo not given), the inhibition is -3.45%. Take `Clc1ccc(-c2ccc(CNCC3CCCO3)o2)cc1` (stereo not given): the inhibition was found to be 72.6%. For `COc1ccc(-c2ccc(CNCc3ccccn3)o2)cc1Cl`, the inhibition came out at 78.7%.

As to `Cc1c(Cl)cccc1NC(=O)NCc1ccccn1`, the inhibition was -10.1%. Turning to `O=C(NCc1ccccn1)Nc1ccc(F)c(Cl)c1`, the inhibition is -1.66%. Next, `O=C(NCc1ccccn1)c1cc(-c2ccc(Cl)cc2)oc1C(F)(F)F`: 10.7%. Next, `O=C(Nc1nccs1)c1ccc(-c2ccc(F)c(Cl)c2)o1`: 29.7%. The figure for `Cc1c(C(=O)NCc2ccccn2)oc2c(Cl)cccc12` is 15.1%; for `Clc1cccc(-c2ccc(CNCCCN3CCOCC3)o2)c1` it is -19.7%; for `O=C1NCCN/C1=C\C(=O)c1cccc(Br)c1` it is -1.75%. Take `CC1=C(C(=O)OC(C)C)C(c2coc3ccccc3c2=O)C2=C(CCCC2=O)N1` (stereo not given): the inhibition is 21.4%. Regarding `CCOc1ccccc1OCC(=O)OCc1csc(CC(=O)Nc2ccccc2C)n1`, the inhibition came to 37.2%.

As to `COc1ccc(NC(=O)CSc2nc3ccsc3c(=O)n2CCCCCC(=O)O)cc1`, the inhibition was -12.1%. `O=C(c1ccc2c(c1)OCO2)N1CCC2(CC1)Oc1ccc(F)cc1C(=O)C21CC(c2ccccc2)=NO1` (stereo not given): the inhibition was 42.7%. `COc1cc(C(C)=O)ccc1OCC(=O)NCC1(N2CCCCC2)CCCCC1`: the inhibition was found to be 23.8%. In the case of `O=C(CCc1c[nH]c2ccccc12)N[C@@H](Cc1c[nH]c2ccc(O)cc12)C(=O)O`, the inhibition was -12.9%. Take `O=S(=O)(NCC(c1cccnc1)N1CCN(c2ccccc2)CC1)c1cccs1` (stereo not given): the inhibition is 44.5%. As to `O=C1CC(N2CCN(c3ccccc3)CC2)C(=O)N1c1ccc(Cl)cc1` (stereo not given), the inhibition is 58.5%.

Consider `O=C(NCc1ccccn1)Nc1ccc(Br)cc1`, for which the inhibition is -10.5%. Regarding `Fc1ccc(-c2ccc(CNCc3ccccn3)o2)cc1`, the inhibition turned out to be 74.8%. For the molecule `CC(C)c1ccc(N(C)C(=O)Cc2c(C(=O)O)n(C)c3ccccc23)cc1`, the inhibition is -2.94%. In the case of `N#CCc1c(C#N)c(N)nc(N2CCN(C=O)CC2)c1C#N`, the inhibition stood at 2.81%. Take `Cc1[nH]c(C)c(S(=O)(=O)Nc2ccccc2Cl)c1C(=O)N1CCCC1`: the inhibition is -4.19%.

For `Cc1ccc(N(C)S(=O)(=O)c2cccc(C(=O)NNC(=O)c3ccncc3)c2)cc1`, the inhibition amounted to 38.7%. In the case of `COc1ccc([C@@H]2CC(=O)c3c(O)cc(O[C@@H]4OC(CO[C@@H]5OC(C)[C@H](O)[C@@H](O)[C@H]5O)[C@@H](O)[C@H](O)[C@H]4O)cc3O2)cc1O` (stereo not given in full), the inhibition stood at 2.5%. The figure for `CSC(=Nc1ccccc1)c1c(O)n(C)c(=O)n(C)c1=O` is 56.9%; for `CN=C(SCc1ccccc1)c1c(O)n(C)c(=O)n(C)c1=O` it is 11.6%; for `CCOC(=O)C1C(=O)CC(=O)CC1CC(C)SCC` (stereo not given) it is -2.43%.

`Cc1ccc(S(=O)(=O)N2CCN(C(=O)CCOc3cc(C)ccc3C)CC2)cc1`: the inhibition came out at 39.6%. The figure for `N#C/C(=C\Nc1ccc(F)c(Cl)c1)C(=O)C1CC1` is -9.33%; for `C[C@@H](C(=O)Nc1ccc(SC(F)F)cc1)N1C(=O)C2CCCCC2C1=O` (stereo not given in full) it is -9.99%. With `Cc1ccc(CNC(=O)C2(C)Oc3ccccc3NC2=O)cc1` (stereo not given), the inhibition is -3.05%. As to `CCOC(=O)/C=C1\Nc2ccccc2SC1=O`, the inhibition amounted to 19.5%. `COC(=O)C1CCN(S(=O)(=O)c2c(C)n(C)c(=O)n(C)c2=O)CC1`: the inhibition was -0.96%. Next, `CCNc1nc2ccccc2[nH]1`: 11.9%; `O=C(Nc1ccccc1Oc1cccnc1)C1CCCN(Cc2cccc(Cl)c2)C1` (stereo not given): 16.5%; `CC(C)(C)c1ccc(/C=C2/SC(N3CCCC3)=NC2=O)cc1`: 73.6%.

Consider `Cc1ccc(/C=C2\SC(N3CCCCC3)=NC2=O)cc1`, for which the inhibition is 77.7%. Consider `O=C(NC1CC2CCCC(C1)N2Cc1ccccc1)C1CCCCC1` (stereo not given), for which the inhibition is -4.43%. For `CCCCCCSc1ccc(-c2nc3ccc(C)cn3c2NCc2ccccc2)cc1OC`, the inhibition came to 8.88%. Turning to `O=C(COc1ccccc1)NCC(=O)N/N=C/c1ccccc1`, the inhibition came out at 12.4%.

Consider `COc1ccc(-c2csc(C3=C(O)CN(CCCN4CCCC4=O)C3=N)n2)cc1OC`, for which the inhibition stood at 2.8%. The figure for `Cc1ccc2oc(=O)c(/C=C(\O)c3ccco3)nc2c1` is -4.98%; for `Cc1ccc2oc(=O)c(/C=C(\O)c3cccs3)nc2c1` it is -10.4%. As to `Cc1ccc(/C(O)=C/c2nc3cc(C)ccc3oc2=O)cc1`, the inhibition worked out at 18.1%. As for `Cc1ccc2oc(=O)c(/C=C(\O)c3sc(C)nc3C)nc2c1`, the inhibition is 2.53%. `Cc1ccc2oc(=O)c(/C=C(\O)c3ccccc3)nc2c1`: the inhibition stood at 4.41%. For `O=c1oc2ccccc2nc1/C=C(\O)c1ccccc1`, the inhibition amounted to 77.3%. Next, `CC(C(=O)c1ccccc1)[n+]1cccc(C(N)=O)c1` (stereo not given): -11.2%; `Cc1cc(=O)[nH]c(SCC(=O)Nc2ccc(S(=O)(=O)N3CCOCC3)cc2)n1`: -13.9%; `CN(c1ccc(C(=O)NC2CCCC2)cc1)S(=O)(=O)c1ccccc1`: 9.33%. `CC(=O)Oc1ccc(OC(C)=O)c(S(=O)(=O)c2ccc(C)c(C)c2)c1`: the inhibition was -1.53%. Take `CCOC(=O)N1CCN(S(=O)(=O)c2ccc(C)cc2)C1c1ccc(OC)cc1` (stereo not given): the inhibition turned out to be 16.9%. The figure for `Brc1ccc2c(c1)C(c1ccc(N3CCOCC3)cc1)=NNC(c1cccs1)=N2` is 18.5%; for `c1ccc(-n2c(-c3ccco3)nnc2-c2ccco2)cc1` it is -0.67%. As for `COC(=O)[C@@]1(Cc2ccc(OC)cc2)[C@H]2c3cc(C(=O)N(C)C)n(CCc4ccc(OC)c(Br)c4)c3C[C@H]2CN1C(=O)c1ccccc1`, the inhibition worked out at 70.8%.
